Results from PubChem BioAssay (Tox21).
Unmarked numbers belong to inactive results. Results filed as inconclusive are left out. Where a call stands in place of a potency, no number is given. The source made the active and inactive calls. Unless noted, calls come from the whole dose curve; as a rule, active = well fitted curve in the direction sought with a large enough effect in the repeat runs; inconclusive = weak or mixed curves; inactive = no such curve, though single readings can be large; an effect the other way counts as inactive or inconclusive.

What was measured:
[1] = qHTS assay to identify small molecule agonists of the TGF-beta/Smad signaling pathway (AID 1346859; active = well fitted activation curve with a large enough effect in the signal ratio in the repeat runs, not every such curve was filed as active; the % refers to the signal ratio); conditions: SBE-bla HEK293T, TGF-beta/Smad beta-lactamase reporter, 5 h; series mostly up to 76.8 µM
Summary of the method: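 Dual-wavelength fluorescence (460/530 nm emission) quantified beta-lactamase expression under the Smad binding element in HEK 293T cells following 5 hr compound treatment at 37 C.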

[2] = target: Thyrotropin-releasing hormone receptor (Homo sapiens) (UniProt P34981); assay: qHTS assay to identify small molecule antagonists of the thyrotropin-releasing hormone receptor (TRHR) signaling pathway (AID 1346877; active = well fitted inhibition curve with a large enough effect in the repeat runs, not every such curve was filed as active); conditions: TRHR-HEK293, TRH-induced calcium fluorescence, antagonist mode; series mostly up to 51.3 µM
Sequence of Thyrotropin-releasing hormone receptor (Homo sapiens) (P34981 whole entry, looked up): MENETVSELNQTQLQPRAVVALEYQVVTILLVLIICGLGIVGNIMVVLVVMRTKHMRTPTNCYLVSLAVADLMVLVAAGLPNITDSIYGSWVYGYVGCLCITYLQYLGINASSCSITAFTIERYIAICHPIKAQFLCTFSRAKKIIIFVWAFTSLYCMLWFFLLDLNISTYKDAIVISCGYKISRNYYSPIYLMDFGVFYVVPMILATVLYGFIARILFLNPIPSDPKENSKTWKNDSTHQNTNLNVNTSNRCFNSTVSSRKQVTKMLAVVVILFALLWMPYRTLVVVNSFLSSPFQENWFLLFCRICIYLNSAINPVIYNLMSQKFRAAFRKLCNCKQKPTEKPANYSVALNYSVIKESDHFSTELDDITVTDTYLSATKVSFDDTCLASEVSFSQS
Summary of the method: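 Human TRHR in HEK293 cells; inhibition of the intracellular calcium rise triggered by 1 nM TRH was followed by fluorescence over 3 min. Compounds were run at 15 concentrations, three replicates each.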

[3] = target: Thyrotropin-releasing hormone receptor (Homo sapiens) (UniProt P34981); assay: qHTS assay to identify small molecule agonists of the thyrotropin-releasing hormone receptor (TRHR) signaling pathway (AID 1346891; calls by dose curve;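 note: HEK293 cells expressing TRHR with calcium dye readout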); conditions: TRHR-HEK293 calcium fluorescence, agonist mode; series mostly up to 57.6 µM
Summary of the method: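 Kinetic fluorescence (3 min, 1 s intervals) reported intracellular calcium after compound transfer onto TRHR-Hek293 cells pre-loaded with dye for 2 h at 37 °C.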

[4] = Caspase-3/7 induction in HepG2 cells by small molecules, qHTS assay (AID 1346978); conditions: HepG2 caspase-3/7 activation, Caspase-Glo luminescence, 17 h; series mostly up to 92.4 µM; note: nearly all actives have a fitted effect of over 15% in size
Summary of the method: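 Wild-type HepG2 cells (2,000/well) were settled 5 h at 37 C, 5% CO2, then exposed to compounds in DMSO for 17 h. Caspase-3/7 activity was read by luminescence 30 min after adding Caspase-Glo 3/7 reagent at room temperature.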

[5] = Caspase-3/7 induction in CHO-K1 cells by small molecules, qHTS assay (AID 1346980); conditions: CHO-K1 caspase-3/7 induction, Caspase-Glo luminescence, 17 h; series mostly up to 92.4 µM; note: nearly all actives have a fitted effect of over 15% in size
Summary of the method: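 Wild-type cells were seeded at 1,500 per well and settled 5 hr at 37 C, 5% CO2, then exposed to DMSO-dissolved compounds for 17 hr. Caspase-Glo 3/7 reagent was added, and luminescence was read after 30min at room temperature.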

[6] = Caspase-3/7 induction in HepG2 cells by small molecules, qHTS cell viability counter screen (AID 1346981); conditions: CellTiter-Fluor fluorescence, 17 h; series mostly up to 92.4 µM; note: nearly all actives have a fitted effect of over 30% in size
Summary of the method: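 The parent HepG2 line is plated at 2,000 cells per well and rested 5 hr before compound pinning from DMSO stocks. Following a 16-hr treatment at 37 C, a fluorogenic live-cell substrate (CellTiter-Fluor) reports viability after 1 hr.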

[7] = target: Nuclear receptor subfamily 1 group I member 2 (Homo sapiens) (UniProt O75469); assay: Human pregnane X receptor (PXR) small molecule agonists, qHTS assay (AID 1346982); conditions: PXR-Luc HepG2, CYP3A4 luciferase reporter, 24 h; series mostly up to 92.4 µM; note: nearly all actives have a fitted effect of over 35% in size; note: potency is the fitted concentration of half-maximal effect
Sequence of Nuclear receptor subfamily 1 group I member 2 (Homo sapiens) (O75469 whole entry, looked up): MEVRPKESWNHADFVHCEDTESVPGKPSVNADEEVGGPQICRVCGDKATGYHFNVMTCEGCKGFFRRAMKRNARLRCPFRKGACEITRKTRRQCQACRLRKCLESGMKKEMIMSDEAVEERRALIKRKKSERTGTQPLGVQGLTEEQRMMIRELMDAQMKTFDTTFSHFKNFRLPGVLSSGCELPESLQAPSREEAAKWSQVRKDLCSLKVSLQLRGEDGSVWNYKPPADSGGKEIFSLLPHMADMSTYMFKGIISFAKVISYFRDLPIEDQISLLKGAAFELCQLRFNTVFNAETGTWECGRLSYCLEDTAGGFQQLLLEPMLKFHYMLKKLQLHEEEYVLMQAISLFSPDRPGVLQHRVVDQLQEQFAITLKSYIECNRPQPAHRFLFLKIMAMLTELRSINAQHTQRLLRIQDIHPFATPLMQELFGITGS
Summary of the method: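 After plating in 5% charcoal-stripped FBS and a 5 hr rest, PXR-Luc HepG2 cells received compounds in DMSO. Following 24 hr at 37 C, ONE-Glo was added and light output read.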

[8] = Human pregnane X receptor (PXR) small molecule agonists, qHTS cell viability counter screen (AID 1346977); conditions: PXR-Luc HepG2 viability, CellTiter-Fluor, 24 h; series mostly up to 92.4 µM; note: nearly all actives have a fitted effect of over 50% in size
Summary of the method: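 HepG2 cells stably carrying the PXR-Luc reporter are cultured with 5% charcoal-stripped FBS and treated with compounds for 24hr. CellTiter-Fluor is added at 23hr and fluorescence is read after 1hr.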

[9] = Caspase-3/7 induction in CHO-K1 cells by small molecules, qHTS cell viability counter screen (AID 1346979); conditions: CellTiter-Fluor fluorescence, 17 h; series mostly up to 92.4 µM; note: nearly all actives have a fitted effect of over 35% in size
Summary of the method: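 Seeding: 1,500 CHO-K1 cells/well. Rest: 5hr, 37C. Treatment: compounds in DMSO, 16hr. Read: CellTiter-Fluor, 1hr, fluorescence.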

[10] = target: Nuclear receptor subfamily 1 group I member 2 (Rattus norvegicus) (UniProt Q9R1A7); assay: Rat pregnane X receptor (rPXR) activation by small molecules, qHTS assay (AID 1346983); conditions: rPXR luciferase reporter cells, One-Glo luminescence, 24 h; max activation: active compounds read high; note: nearly all actives have a fitted effect of over 20% in size
Sequence of Nuclear receptor subfamily 1 group I member 2 (Rattus norvegicus) (Q9R1A7 whole entry, looked up): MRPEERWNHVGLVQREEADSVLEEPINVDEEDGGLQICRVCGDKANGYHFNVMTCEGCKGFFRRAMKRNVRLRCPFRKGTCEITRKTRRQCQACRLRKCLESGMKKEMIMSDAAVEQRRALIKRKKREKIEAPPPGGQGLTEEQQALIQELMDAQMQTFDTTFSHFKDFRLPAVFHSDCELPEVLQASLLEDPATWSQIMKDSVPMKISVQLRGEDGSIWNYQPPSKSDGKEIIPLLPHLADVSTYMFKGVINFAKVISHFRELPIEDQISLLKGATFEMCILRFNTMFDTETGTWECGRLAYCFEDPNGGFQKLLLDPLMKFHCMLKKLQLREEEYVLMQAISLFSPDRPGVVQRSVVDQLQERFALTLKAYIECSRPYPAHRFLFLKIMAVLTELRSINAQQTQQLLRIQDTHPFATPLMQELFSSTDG
Summary of the method: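 Cell-based rPXR luciferase reporter assay, 2,000 cells per well, rested 5hr at 37 C before compound addition in DMSO, then 24 hr at 37 C. One-Glo reagent was added and luminescence read after 30 min at room temperature.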

SMILES | outcome [1] | outcome [2] | Potency [3] | outcome [4] | outcome [5] | outcome [6] | Potency [7] | outcome [8] | Potency [9] | max activation [10]
CC(=O)SC[C@@H](C)C(=O)N1CCC[C@H]1C(=O)N[C@@H](Cc1ccccc1)C(=O)O | inactive | inactive | inactive | inactive | inactive | inactive | – | – | – | –
CCCCCCCCCCCC(C)=O | inactive | inactive | inactive | inactive | inactive | inactive | inactive | – | – | –
CCc1ccc(CC)cc1 | inactive | inactive | – | inactive | inactive | inactive | inactive | inactive | inactive | –
CC(C)OC(=O)C(C(=O)OC(C)C)=C1SC=CS1 | inactive | inactive | inactive | inactive | inactive | inactive | 26.6 µM (active) | inactive | – | 6.37%
c1coc(Cn2cccc2)c1 | inactive | inactive | – | inactive | inactive | inactive | inactive | inactive | inactive | –
CC1(C)CC(N)CC(C)(C)N1 | inactive | inactive | – | inactive | inactive | inactive | – | inactive | inactive | –
CCCCN1C(=O)c2ccccc2C1=O | inactive | inactive | inactive | inactive | – | inactive | inactive | inactive | – | –
CCCCCCCCCCCCCCBr | inactive | inactive | – | inactive | inactive | inactive | inactive | inactive | inactive | –
C=CC(C)(CCC=C(C)C)OC(=O)C(C)C (stereo not drawn) | inactive | inactive | – | inactive | inactive | inactive | – | inactive | inactive | –
CC(C)(C)C(=O)NCCCC(=O)O | inactive | inactive | inactive | inactive | inactive | inactive | inactive | – | inactive | -1.4%
O=C1Nc2ccccc2C1=O | inactive | inactive | – | inactive | inactive | inactive | inactive | inactive | inactive | –
Cc1cc(C)c(N)c(Cl)c1 | inactive | – | inactive | inactive | inactive | inactive | inactive | inactive | inactive | –
CC[C@@]1(c2ccccc2)NC(=O)N(C)C1=O | inactive | – | inactive | inactive | inactive | inactive | inactive | inactive | inactive | -0.191%
O=C(O)P(=O)(O)O | inactive | inactive | – | inactive | inactive | inactive | inactive | – | inactive | -4.52%
NNC(=O)CCCCC(=O)NN | inactive | inactive | – | inactive | inactive | inactive | – | inactive | – | –
CC(=O)Nc1ccc(S(=O)(=O)Nc2cc(C)on2)cc1 | inactive | inactive | – | inactive | inactive | inactive | inactive | – | inactive | –
CCCCCCCCCCCBr | inactive | inactive | – | inactive | inactive | inactive | – | inactive | – | –
